How the values were obtained:
Assay in all cases: DAPPL (digital affinity profiling via proximity ligation, sequencing); 10 mM Tris-HCl pH 7.5, 50 mM NaCl, 1 mM DTT, 4% glycerol, room temperature, 30 min; GST-TFs on glutathione beads, 16-mer random dsDNA library, 0.1% formaldehyde crosslink after washing; high values mean tight binding
FLI1 = molecular target: T1, FLI1 (Homo sapiens, UniProt Q01543 1-452); conditions: protein: recombinant; tags: N-terminal GST; dsDNA, one strand shown
T1 sequence: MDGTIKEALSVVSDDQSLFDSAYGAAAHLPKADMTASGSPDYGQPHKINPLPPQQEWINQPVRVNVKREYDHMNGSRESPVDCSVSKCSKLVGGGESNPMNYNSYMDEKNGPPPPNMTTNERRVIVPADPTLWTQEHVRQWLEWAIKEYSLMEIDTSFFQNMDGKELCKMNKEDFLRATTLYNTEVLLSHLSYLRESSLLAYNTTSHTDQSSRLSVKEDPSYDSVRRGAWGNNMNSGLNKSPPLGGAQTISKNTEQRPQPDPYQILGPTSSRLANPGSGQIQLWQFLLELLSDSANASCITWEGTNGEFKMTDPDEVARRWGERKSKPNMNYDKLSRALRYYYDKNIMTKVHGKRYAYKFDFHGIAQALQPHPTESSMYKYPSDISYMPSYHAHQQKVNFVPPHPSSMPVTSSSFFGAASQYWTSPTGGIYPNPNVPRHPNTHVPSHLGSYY
In short: (§1)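 A tag-only sample was pooled with DNA-barcoded human transcription factors that had been expressed in yeast as GST fusions and captured on glutathione beads. The pools were incubated for 30 min at room temperature with 200 nmole of a random double-stranded 16-mer DNA library in Tris/NaCl/DTT/glycerol buffer, then washed, crosslinked with 0.1% formaldehyde, proximity-ligated (BsaI/T4 ligase, 1 h, 37 °C), PCR-amplified and sequenced on an Illumina NextSeq500. Binding signal is each hexamer's read frequency for a factor divided by its frequency for the tag-only sample.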

ELK1 = molecular target: T2, ELK1 (Homo sapiens, UniProt P19419 1-428); conditions: protein: recombinant; tags: N-terminal GST; dsDNA, one strand shown
T2 sequence: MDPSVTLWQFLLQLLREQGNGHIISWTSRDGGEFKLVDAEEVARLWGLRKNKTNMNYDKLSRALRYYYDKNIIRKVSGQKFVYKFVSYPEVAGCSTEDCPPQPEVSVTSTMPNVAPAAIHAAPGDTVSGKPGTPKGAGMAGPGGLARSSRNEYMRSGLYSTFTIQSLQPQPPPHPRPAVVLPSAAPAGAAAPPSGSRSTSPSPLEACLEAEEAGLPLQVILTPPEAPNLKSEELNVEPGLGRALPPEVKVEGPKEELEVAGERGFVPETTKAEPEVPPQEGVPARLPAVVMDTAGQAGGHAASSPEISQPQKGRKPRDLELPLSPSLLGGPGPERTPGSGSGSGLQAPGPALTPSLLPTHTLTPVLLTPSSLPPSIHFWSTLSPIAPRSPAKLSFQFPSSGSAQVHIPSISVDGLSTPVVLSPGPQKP
In short: as §1

GABPA = molecular target: T3, GABPA (Homo sapiens, UniProt Q06546 1-454); conditions: protein: recombinant; tags: N-terminal GST; dsDNA, one strand shown
T3 sequence: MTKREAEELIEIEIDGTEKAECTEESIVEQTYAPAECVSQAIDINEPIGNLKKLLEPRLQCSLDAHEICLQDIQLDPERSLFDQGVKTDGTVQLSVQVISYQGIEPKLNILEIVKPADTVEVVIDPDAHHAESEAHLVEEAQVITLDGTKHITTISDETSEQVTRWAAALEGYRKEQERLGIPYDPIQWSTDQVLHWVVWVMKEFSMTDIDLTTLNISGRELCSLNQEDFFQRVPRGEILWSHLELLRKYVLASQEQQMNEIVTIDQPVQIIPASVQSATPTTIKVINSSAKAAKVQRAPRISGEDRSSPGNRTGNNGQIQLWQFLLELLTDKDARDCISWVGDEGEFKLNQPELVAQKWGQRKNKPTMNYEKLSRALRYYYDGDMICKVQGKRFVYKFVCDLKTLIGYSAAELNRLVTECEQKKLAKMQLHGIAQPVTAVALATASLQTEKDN
In short: as §1

ERG = molecular target: T4, ERG (Homo sapiens, UniProt P11308 1-479); conditions: protein: recombinant; tags: N-terminal GST; dsDNA, one strand shown
T4 sequence: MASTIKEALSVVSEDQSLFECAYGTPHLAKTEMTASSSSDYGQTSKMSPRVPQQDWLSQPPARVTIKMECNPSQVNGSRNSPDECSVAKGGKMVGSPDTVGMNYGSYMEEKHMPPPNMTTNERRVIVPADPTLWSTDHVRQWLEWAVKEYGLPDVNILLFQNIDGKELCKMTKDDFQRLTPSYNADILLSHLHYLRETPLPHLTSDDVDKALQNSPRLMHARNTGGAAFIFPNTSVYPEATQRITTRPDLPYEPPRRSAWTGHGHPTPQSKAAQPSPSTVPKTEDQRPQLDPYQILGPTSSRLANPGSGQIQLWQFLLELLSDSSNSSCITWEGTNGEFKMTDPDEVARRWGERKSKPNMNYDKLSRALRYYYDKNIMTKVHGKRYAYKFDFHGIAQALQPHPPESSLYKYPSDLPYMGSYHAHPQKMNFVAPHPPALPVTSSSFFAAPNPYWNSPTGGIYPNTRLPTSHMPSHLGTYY
In short: as §1

ELF1 = ELF1 (Homo sapiens, UniProt P32519 1-619); conditions: protein: recombinant; tags: N-terminal GST; dsDNA, one strand shown
In short: as §1

EHF = molecular target: T5, EHF (Homo sapiens, UniProt Q9NZC4 1-300); conditions: protein: recombinant; tags: N-terminal GST; dsDNA, one strand shown
T5 sequence: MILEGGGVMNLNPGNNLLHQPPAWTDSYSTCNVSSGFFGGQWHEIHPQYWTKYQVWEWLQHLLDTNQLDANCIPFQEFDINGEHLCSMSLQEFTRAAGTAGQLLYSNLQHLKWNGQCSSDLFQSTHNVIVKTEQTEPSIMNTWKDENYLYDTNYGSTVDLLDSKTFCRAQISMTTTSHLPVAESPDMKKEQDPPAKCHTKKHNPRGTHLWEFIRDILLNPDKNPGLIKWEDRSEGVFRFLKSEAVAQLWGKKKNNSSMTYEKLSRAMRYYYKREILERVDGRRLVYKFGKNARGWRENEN
In short: as §1

SPI1 = SPI1 (Homo sapiens, UniProt P17947 1-270); conditions: protein: recombinant; tags: N-terminal GST; dsDNA, one strand shown
In short: as §1

SPIB = SPIB (Homo sapiens, UniProt Q01892 1-262); conditions: protein: recombinant; tags: N-terminal GST; dsDNA, one strand shown
In short: as §1

ELK3 = molecular target: T6, ELK3 (Homo sapiens, UniProt P41970 1-407); conditions: protein: recombinant; tags: N-terminal GST; dsDNA, one strand shown
T6 sequence: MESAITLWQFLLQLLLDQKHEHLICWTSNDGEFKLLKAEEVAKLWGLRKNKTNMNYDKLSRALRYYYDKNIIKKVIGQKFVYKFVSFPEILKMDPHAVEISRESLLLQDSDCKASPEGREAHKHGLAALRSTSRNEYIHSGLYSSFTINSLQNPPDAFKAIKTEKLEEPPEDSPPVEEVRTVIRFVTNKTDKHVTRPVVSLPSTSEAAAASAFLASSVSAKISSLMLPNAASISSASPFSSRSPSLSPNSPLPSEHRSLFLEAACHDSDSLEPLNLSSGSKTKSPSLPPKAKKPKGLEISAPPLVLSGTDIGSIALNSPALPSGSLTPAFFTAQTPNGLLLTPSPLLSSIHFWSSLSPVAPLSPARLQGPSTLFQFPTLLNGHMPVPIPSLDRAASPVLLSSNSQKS
In short: as §1

FEV = molecular target: T7, FEV (Homo sapiens, UniProt Q99581 1-238); conditions: protein: recombinant; tags: N-terminal GST; dsDNA, one strand shown
T7 sequence: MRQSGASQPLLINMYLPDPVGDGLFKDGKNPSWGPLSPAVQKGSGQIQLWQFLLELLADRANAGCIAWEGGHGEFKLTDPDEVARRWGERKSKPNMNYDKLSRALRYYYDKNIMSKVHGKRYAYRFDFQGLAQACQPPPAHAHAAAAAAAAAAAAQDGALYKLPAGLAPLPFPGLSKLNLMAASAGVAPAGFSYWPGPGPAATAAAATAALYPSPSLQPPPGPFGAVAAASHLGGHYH
In short: as §1

ETV5 = ETV5 (Homo sapiens, UniProt P41161 1-510); conditions: protein: recombinant; tags: N-terminal GST; dsDNA, one strand shown
In short: as §1

HSF1 = HSF1 (Homo sapiens, UniProt Q00613 1-529); conditions: protein: recombinant; tags: N-terminal GST; chain copies: 3; dsDNA, one strand shown
In short: as §1

SPIC = molecular target: T8, SPIC (Homo sapiens, UniProt Q8N5J4 1-248); conditions: protein: recombinant; tags: N-terminal GST; dsDNA, one strand shown
T8 sequence: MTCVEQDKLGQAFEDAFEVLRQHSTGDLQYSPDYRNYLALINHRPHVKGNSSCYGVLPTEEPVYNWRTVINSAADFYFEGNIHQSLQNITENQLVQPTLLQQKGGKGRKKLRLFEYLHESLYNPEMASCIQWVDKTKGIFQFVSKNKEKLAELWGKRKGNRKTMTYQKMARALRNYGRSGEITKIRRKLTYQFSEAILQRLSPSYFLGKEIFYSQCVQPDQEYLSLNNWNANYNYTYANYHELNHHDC
In short: as §1

ELF4 = ELF4 (Homo sapiens, UniProt Q99607 1-663); conditions: protein: recombinant; tags: N-terminal GST; dsDNA, one strand shown
In short: as §1

ELK4 = molecular target: T9, ELK4 (Homo sapiens, UniProt P28324-2 1-405); conditions: protein: recombinant; tags: N-terminal GST; dsDNA, one strand shown
T9 sequence: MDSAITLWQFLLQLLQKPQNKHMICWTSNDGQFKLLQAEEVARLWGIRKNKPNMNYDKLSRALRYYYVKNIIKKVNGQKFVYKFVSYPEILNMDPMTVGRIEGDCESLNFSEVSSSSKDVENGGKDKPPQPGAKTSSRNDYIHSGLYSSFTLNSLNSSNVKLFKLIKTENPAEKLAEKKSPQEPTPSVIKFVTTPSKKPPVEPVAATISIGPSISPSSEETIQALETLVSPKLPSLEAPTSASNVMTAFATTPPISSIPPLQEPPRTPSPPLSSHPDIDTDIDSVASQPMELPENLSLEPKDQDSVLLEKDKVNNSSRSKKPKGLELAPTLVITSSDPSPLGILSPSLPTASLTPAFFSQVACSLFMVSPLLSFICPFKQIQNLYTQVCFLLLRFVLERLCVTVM
In short: as §1

ETV2 = molecular target: T10, ETV2 (Homo sapiens, UniProt O00321 1-342); conditions: protein: recombinant; tags: N-terminal GST; dsDNA, one strand shown
T10 sequence: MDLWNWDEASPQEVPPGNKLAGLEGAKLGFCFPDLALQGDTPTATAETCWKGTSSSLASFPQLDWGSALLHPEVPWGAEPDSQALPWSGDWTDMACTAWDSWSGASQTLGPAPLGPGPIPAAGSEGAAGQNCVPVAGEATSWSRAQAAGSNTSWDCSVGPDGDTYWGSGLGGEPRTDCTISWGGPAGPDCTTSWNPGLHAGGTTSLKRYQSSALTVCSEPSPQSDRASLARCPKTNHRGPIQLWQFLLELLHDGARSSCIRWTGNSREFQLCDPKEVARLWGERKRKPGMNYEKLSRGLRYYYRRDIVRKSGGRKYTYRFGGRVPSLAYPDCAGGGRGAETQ
In short: as §1

ELF3 = molecular target: T11, ELF3 (Homo sapiens, UniProt P78545 1-371); conditions: protein: recombinant; tags: N-terminal GST; dsDNA, one strand shown
T11 sequence: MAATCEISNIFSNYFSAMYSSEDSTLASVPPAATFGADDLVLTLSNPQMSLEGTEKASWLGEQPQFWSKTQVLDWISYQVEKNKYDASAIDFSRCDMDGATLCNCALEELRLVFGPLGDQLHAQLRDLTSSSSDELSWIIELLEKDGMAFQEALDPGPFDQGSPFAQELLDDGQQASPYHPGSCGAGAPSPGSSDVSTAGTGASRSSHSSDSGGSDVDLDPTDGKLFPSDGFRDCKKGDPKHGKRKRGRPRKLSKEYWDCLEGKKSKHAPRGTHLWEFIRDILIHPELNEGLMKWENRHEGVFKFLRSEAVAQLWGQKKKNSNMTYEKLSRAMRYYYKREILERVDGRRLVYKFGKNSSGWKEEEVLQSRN
In short: as §1

CRX = CRX (Homo sapiens, UniProt O43186 1-299); conditions: protein: recombinant; tags: N-terminal GST; dsDNA, one strand shown
In short: as §1

ETV1 = ETV1 (Homo sapiens, UniProt P50549 1-477); conditions: protein: recombinant; tags: N-terminal GST; dsDNA, one strand shown
In short: as §1

Sequence of ELF4 (Q99607 whole entry): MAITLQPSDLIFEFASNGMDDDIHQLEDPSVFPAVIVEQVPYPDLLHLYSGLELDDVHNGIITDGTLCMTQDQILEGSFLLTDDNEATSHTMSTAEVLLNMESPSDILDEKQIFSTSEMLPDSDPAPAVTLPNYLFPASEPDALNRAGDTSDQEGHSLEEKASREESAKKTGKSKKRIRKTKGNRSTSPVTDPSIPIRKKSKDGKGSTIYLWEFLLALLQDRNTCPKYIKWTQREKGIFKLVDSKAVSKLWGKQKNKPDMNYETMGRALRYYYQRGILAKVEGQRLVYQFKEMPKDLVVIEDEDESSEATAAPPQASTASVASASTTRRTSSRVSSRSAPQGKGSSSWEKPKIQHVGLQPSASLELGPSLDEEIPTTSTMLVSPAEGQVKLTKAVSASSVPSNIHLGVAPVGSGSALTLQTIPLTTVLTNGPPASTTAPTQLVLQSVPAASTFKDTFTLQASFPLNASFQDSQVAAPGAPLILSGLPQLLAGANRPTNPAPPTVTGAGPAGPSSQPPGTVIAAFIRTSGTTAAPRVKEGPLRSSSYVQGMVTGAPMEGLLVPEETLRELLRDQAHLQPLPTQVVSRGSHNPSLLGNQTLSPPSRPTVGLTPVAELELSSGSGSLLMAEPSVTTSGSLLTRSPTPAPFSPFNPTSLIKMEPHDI
Sequence of SPIB (Q01892 whole entry): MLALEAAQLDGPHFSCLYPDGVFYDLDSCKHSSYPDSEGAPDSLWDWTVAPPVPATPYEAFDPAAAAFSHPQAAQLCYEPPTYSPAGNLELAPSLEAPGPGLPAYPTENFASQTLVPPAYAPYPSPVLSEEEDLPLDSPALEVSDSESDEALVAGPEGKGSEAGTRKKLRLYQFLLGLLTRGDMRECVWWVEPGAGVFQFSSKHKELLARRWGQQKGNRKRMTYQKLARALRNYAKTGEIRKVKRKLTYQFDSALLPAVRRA
Sequence of HSF1 (Q00613 whole entry): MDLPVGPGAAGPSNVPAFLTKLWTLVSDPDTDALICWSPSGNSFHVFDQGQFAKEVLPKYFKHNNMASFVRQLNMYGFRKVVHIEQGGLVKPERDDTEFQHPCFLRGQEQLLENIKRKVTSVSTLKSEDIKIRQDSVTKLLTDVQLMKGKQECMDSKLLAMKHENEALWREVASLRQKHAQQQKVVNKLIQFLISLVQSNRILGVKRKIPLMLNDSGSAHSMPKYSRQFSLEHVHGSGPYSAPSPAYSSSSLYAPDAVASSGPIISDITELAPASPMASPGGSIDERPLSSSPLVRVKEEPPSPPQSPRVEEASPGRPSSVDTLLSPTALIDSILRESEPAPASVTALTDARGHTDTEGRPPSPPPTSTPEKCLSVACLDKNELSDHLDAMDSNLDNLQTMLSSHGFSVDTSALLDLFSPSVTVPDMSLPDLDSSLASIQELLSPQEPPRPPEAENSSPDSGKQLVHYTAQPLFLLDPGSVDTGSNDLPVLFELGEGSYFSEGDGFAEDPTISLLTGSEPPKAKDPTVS
Sequence of ELF1 (P32519 whole entry): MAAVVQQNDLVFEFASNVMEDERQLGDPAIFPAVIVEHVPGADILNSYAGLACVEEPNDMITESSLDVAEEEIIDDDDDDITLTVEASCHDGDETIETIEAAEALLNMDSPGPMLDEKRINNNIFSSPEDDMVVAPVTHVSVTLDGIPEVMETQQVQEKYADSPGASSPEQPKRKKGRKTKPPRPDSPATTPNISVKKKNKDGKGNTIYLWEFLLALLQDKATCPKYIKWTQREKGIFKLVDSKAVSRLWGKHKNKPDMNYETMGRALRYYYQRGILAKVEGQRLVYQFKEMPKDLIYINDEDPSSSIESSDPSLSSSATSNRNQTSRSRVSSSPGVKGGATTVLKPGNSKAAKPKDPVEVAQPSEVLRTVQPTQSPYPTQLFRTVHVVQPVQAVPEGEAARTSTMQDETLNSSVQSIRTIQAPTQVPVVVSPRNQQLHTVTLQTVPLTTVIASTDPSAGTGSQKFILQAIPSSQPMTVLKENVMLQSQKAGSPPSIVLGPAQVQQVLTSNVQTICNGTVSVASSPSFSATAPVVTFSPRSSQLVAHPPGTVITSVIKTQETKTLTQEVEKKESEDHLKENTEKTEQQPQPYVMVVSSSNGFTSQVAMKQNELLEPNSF
Sequence of CRX (O43186 whole entry): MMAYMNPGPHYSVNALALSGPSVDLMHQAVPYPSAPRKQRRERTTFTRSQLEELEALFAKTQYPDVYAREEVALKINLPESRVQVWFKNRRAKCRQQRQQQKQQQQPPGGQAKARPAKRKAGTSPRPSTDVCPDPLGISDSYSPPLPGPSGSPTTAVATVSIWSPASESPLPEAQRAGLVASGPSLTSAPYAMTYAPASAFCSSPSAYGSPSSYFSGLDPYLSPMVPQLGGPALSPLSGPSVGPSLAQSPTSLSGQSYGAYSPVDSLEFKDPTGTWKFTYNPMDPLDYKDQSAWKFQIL
Sequence of ETV5 (P41161 whole entry): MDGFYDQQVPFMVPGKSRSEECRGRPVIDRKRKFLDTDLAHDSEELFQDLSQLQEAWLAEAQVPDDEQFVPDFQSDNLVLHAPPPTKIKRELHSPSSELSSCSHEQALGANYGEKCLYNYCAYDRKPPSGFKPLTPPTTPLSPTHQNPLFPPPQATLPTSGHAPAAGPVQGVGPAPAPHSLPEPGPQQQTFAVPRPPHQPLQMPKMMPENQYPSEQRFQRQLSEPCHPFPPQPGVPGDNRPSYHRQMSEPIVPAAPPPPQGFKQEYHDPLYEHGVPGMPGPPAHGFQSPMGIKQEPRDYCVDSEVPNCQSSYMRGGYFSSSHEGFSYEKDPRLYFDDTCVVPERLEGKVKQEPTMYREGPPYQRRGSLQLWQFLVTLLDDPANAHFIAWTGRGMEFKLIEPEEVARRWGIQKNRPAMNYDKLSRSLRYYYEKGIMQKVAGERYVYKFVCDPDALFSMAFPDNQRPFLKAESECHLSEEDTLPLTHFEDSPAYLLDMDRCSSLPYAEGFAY
Sequence of ETV1 (P50549 whole entry): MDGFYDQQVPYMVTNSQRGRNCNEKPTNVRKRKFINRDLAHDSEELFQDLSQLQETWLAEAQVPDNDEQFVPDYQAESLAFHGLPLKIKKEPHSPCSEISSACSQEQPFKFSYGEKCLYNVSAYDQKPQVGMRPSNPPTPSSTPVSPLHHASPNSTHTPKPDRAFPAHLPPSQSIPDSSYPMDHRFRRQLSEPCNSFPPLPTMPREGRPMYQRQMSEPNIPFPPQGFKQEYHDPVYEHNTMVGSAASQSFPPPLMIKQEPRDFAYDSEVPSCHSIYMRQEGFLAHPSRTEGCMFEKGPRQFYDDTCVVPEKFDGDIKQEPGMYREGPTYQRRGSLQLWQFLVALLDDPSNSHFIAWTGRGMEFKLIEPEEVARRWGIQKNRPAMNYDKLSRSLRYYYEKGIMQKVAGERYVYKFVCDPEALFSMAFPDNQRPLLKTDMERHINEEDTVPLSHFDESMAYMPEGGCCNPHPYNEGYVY

TTGTTA
binding signal (FLI1): 1.32 fold enrichment (6-mer frequency, TF over GST control) | binding signal (ELK1): 1.34 fold enrichment (6-mer frequency, TF over GST control) | binding signal (GABPA): 1.32 fold enrichment (6-mer frequency, TF over GST control) | binding signal (ERG): 1.33 fold enrichment (6-mer frequency, TF over GST control) | binding signal (ELF1): 1.29 fold enrichment (6-mer frequency, TF over GST control) | binding signal (EHF): 1.36 fold enrichment (6-mer frequency, TF over GST control) | binding signal (SPI1): 1.26 fold enrichment (6-mer frequency, TF over GST control) | binding signal (SPIB): 1.33 fold enrichment (6-mer frequency, TF over GST control) | binding signal (ELK3): 1.47 fold enrichment (6-mer frequency, TF over GST control) | binding signal (FEV): 1.3 fold enrichment (6-mer frequency, TF over GST control) | binding signal (ETV5): 1.31 fold enrichment (6-mer frequency, TF over GST control) | binding signal (HSF1): 1.34 fold enrichment (6-mer frequency, TF over GST control) | binding signal (SPIC): 1.31 fold enrichment (6-mer frequency, TF over GST control) | binding signal (ELF4): 1.32 fold enrichment (6-mer frequency, TF over GST control) | binding signal (ELK4): 1.47 fold enrichment (6-mer frequency, TF over GST control) | binding signal (ETV2): 1.35 fold enrichment (6-mer frequency, TF over GST control) | binding signal (ELF3): 1.08 fold enrichment (6-mer frequency, TF over GST control) | binding signal (CRX): 1.61 fold enrichment (6-mer frequency, TF over GST control) | binding signal (ETV1): 1.35 fold enrichment (6-mer frequency, TF over GST control)
